Screens: PubChem BioAssay, several laboratories
TWEAK-Fn14 inh – inhibitors of TWEAK-Fn14 signaling, primary screen, luciferase reporter cells, uHTS; 2% of 360,000 active; AID 1159606, 2016; inhibition, % at 10 µM; TWEAK-stimulated Fn14 reporter cells, luciferase luminescence, 8 h; in the data active means inhibition above about 50%
HIF-2a block – HIF-2a reporter inhibitors, primary screen, luminescence, 786-0 RCC cells; 0.72% of 360,000 active; inhibition, % at 18.8 µM; 786-0 RCC cells HIF-2a reporter, luciferase luminescence, overnight;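 active means inhibition of the luminescence signal of 40% or more relative to plate controls, in a single-dose primary screen at 18.75 µM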
Shn3 3UTR inh – reduction of Shn3 3'UTR firefly luciferase signal, primary screen, Schnurri-3 inhibitor project, cell-based, Clone20 osteoblasts, set 2; Clone20 osteoblast Shn3 3'UTR firefly luciferase, 24 h; inhibition, % at 12.5 µM; 0.52% of 360,000 active;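 active means mean inhibition of at least 75% with every replicate also reaching 75%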;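 further: 0% = median of neutral control wells and 100% = pilot-screen positive control compound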
MITF TRPM1 inh – inhibitors of MITF-dependent TRPM1 promoter reporter, primary screen, cell-based, SK-MEL-5, single point, luciferase | AID 488899, 2010 | SK-MEL-5 TRPM1 promoter luciferase, 24 h | 0.83% of 330,000 active | inhibition, % at 12.5 µM;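 active means mean inhibition across replicates of 60% or more, whatever share of single replicates reaches that level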
TROY NFkB inh – inhibitors of TROY-driven NF-kB signaling, primary screen, Q293 LMP1-TROYcd cells, NF-kB luciferase, uHTS; Q293 LMP1-TROYcd NF-kB luciferase reporter, 4 h; inhibition, % at 10 µM; 0.98% of 360,000 active; AID 1347056, 2019;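 active means compounds whose plate-normalised and pattern-corrected inhibition of the luciferase reporter signal at the single screening dose is 50% or more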
LMP1 NFkB inh – EBV LMP1-driven NF-kappaB luciferase reporter inhibitors, primary screen, cell-based, luminescence, single point | LMP1-induced NF-kappaB luciferase reporter cells | inhibition, % at 12.5 µM | 0.69% of 350,000 active | AID 504558, 2011; in the data active means inhibition above about 41%;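 further: 0% = neutral control wells and 100% = reference inhibitor control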
Numbers without * were called inactive; x = not tested or not shown. Sampled rows, rich in hits. Any-hit rate of the full collection: about 3.4%.

SMILES	TWEAK-Fn14 inh	HIF-2a block	Shn3 3UTR inh	MITF TRPM1 inh	TROY NFkB inh	LMP1 NFkB inh
CC1=C(CC(=O)c2ccccc2)C(=O)c2ccccc2C1=O	54*	-159	2	66*	68*	-25
CCN(C(=O)COC(=O)c1cc2ccccc2cc1OC)c1c(N)n(Cc2ccccc2)c(=O)[nH]c1=O	-17	14	-8	7	11	-3
O=C(Cc1ccc(-n2c(=O)c3sccc3n(CC(=O)Nc3ccccc3)c2=O)cc1)NCc1ccco1	4	9	-6	-2	4	-2
CC(=O)Nc1ccc(-c2ccnc3c2CC(C(=O)Nc2cccc(OC(F)(F)F)c2)O3)cc1 (centres undefined)	-9	13	21	x	16	x
COc1ccc(NC(=S)NCc2cccs2)cc1	-6	-62	-5	-16	1	57*
CC(C)(C)c1ccc(C(=O)Nc2ccccc2NC(=O)c2ccco2)cc1	96*	-26	5	-9	x	-7
COc1ccc(C(=O)Nc2cc(C)on2)c(OC)c1	20	-296	-121	-112	-13	-20
Cc1ccc(C)c(S(=O)(=O)Nc2ccc(O)cc2)c1	0	27	29	9	9	-7
CC(CNC(=S)Nc1cc(F)cc(F)c1)CSc1ccc(Cl)cc1 (centres undefined)	23	7	-14	9	61*	5
Clc1cccc(CN2CCCCCC2)c1	2	7	5	12	-10	80*
CC1(C(=O)NS(=O)(=O)c2ccccc2Cl)CCN1C(=O)C1CCCCC1 (centres undefined)	5	12	-7	x	-13	x
CCN(CC)c1ccc(-c2nnc(SCC(=O)Nc3ccccc3C#N)n2-c2ccccc2)cc1	75*	21	35	31	x	8
Cc1ccc(-c2nc(=S)c3c(n2Cc2ccco2)CCCC3)cc1	33	-47	1	22	-7	-6
COc1ccccc1CN(C)C(=O)c1cc(-c2cccs2)nc2ccccc12	74*	9	11	6	30	3
CCN1C(=O)/C(=C\c2nc3ccccc3c(=O)n2-c2ccccc2)c2ccccc21	57*	33	-8	11	26	11
COC(=O)c1sc(NC(=S)NC(=O)c2ccccc2)nc1C	7	-229	-42	-4	52*	-33
Cc1ccc(CS(=O)Cc2ccc(C(=O)N3CCN(c4cccc(C)c4C)CC3)o2)cc1 (centres undefined)	13	15	3	x	57*	0
Cc1ccc(/C=N/Nc2ccnc3cc(Cl)ccc23)c(C)c1	19	8	4	87*	41	5
COc1ccc2nc(Nc3nc(CSc4nc5ccccc5[nH]4)cc(=O)[nH]3)nc(C)c2c1	91*	-17	41	48	58*	-25
CC(C)(C)N=C1NN=C(c2ccc(Cl)cc2)CS1	65*	-190	1	-47	62*	-9
CC1(C)CC(Cc2ccc(C(=O)c3ccccc3)cc2)N(C(=O)OC(C)(C)C)N1 (centres undefined)	-3	-35	22	x	-19	5
O=C1[C@@H]2Cc3ccccc3CN2C(=O)N1c1cccc(F)c1	34	-124	-10	-32	62*	-13
Clc1ccc(-c2nnc(COc3ncnc4ccccc34)o2)cc1	-11	-64	13	-10	-41	-2
O=C(c1ccco1)N1N=C(c2ccc(Br)cc2)CC1(O)C(F)(F)F (centres undefined)	1	-10	4	-6	-6	-9
CCCS(=O)(=O)c1nnnn1-c1cccc(OC)c1	69*	-42	99*	70*	52*	18
O=C(NCCCN1C(=O)c2ccccc2C1=O)OCc1ccccc1	-9	3	-8	12	-12	-3
CC(=O)Nc1ccc2c(c1)CCc1ccccc1-2	-4	-128	-53	-28	-48	-15
